# Bioassay records as filed in PubChem BioAssay.
# MEKK2 WT-MEK5: modulators of MEK5 binding to wildtype MEKK2, primary screen, biochemical, multiplex bead flow cytometry, Alexa488-MEK5; Alexa488-MEK5 binding to MEKK2 WT; actives lie on both sides; AID 1531, 2009; binding response (% of control), % at 10 µM; 1.1% of 290,000 active; Mitogen-activated protein kinase kinase kinase 2 (Homo sapiens), Q9Y2U5; in the data active = binding response below about 67% or above about 130%
# VLA-4 inh: inhibition in human VLA-4 binding assay, primary screen, VLA-4 allosteric modulator project, MLPCN library, flow cytometry, VLA-4 expressing cells | 0.2% of 330,000 active | ligand binding flow cytometry | inhibition, % (about 7 µM as worked out from the volumes in the protocol); in the data active = inhibition above about 50%
# MEKK2 mut-MEK5: MEK5 binding signal on mutant MEKK2 PB1, primary screen, biochemical, multiplex bead flow cytometry, Alexa488-MEK5 | Alexa488-MEK5 binding to MEKK2 mutant | percent response, % at 10 µM | 0.35% of 290,000 active | AID 1530, 2009; in the data active = percent response above about 24%, passing the limit was not always enough
# MEKK3 PB1 HTS: modulators of MEKK3-MEK5 PB1 binding, primary screen, biochemical, wildtype MEKK3, multiplex bead flow cytometry, Alexa488-MEK5 | bead-based flow cytometry, Alexa488-MEK5 binding to MEKK3; actives lie on both sides; 0 = blocked by unlabeled MEK5, 100 = vehicle | binding response (% of control), % at 10 µM | 1.4% of 290,000 active;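 active = binding response more than 3 SD above or below the average of its plate-row segment, actives on both sides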;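 also: Alexa488 bead fluorescence after subtracting the streptavidin-only scavenger bead signal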
# MEKK2wt confirm: modulators of MEK5 binding to wildtype MEKK2, confirmation, biochemical, single concentration, multiplex bead flow cytometry; shares compounds with MEKK3 PB1 HTS; Alexa488-MEK5 binding to MEKK2 WT; actives lie on both sides; binding response (% of control), % at 10 µM; 2.4% of 5,900 active; in the data active = binding response below about 16% or above about 210%; inactive = in between
# MEKK2mut-MEK5: mutant MEKK2 PB1-MEK5 binding signal retest – biochemical, single concentration, multiplex bead flow cytometry, confirmation; shares compounds with MEKK3 PB1 HTS; Alexa488-MEK5 binding to MEKK2 mutant; percent response, % at 10 µM; 2% of 5,900 active; in the data active = percent response mostly above about 71%, no sharp cut-off; inactive = mostly below about 38%;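 also: higher means compound restores mutant binding toward wildtype level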
# MEKK3 confirm: MEKK3 wild-type PB1 binding to MEK5, inhibitors, confirmation, biochemical, bead multiplex flow cytometry, single concentration, wildtype. shares compounds with MEKK3 PB1 HTS. Alexa488-MEK5 binding to MEKK3; active compounds read low. binding response (% of control), % at 10 µM. 1.8% of 5,900 active. AID 1894, 2009;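 active = binding response below 72% of control, or above a set upper limit, though filed actives all read lower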;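 also: 100% = DMSO only wells and 0% = binding blocked by excess unlabeled MEK5; lower values mean stronger disruption of MEK5 binding to MEKK3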
# Starred values were filed as active, the others as inactive; nt = no result shown; [ ] = remark or other dose. Sampled rows, rich in hits. Any-hit rate of the full collection: about 2.2%.
SMILES,MEKK2 WT-MEK5,VLA-4 inh,MEKK2 mut-MEK5,MEKK3 PB1 HTS,MEKK2wt confirm,MEKK2mut-MEK5,MEKK3 confirm
Cn1c(NCC(O)c2ccccc2)nc2c1c(=O)n(Cc1ccc(Cl)cc1)c(=O)n2C (centres undefined),89,-2,-11,78*[inhibitor],110,5,110
Fc1ccc(NCc2nnc(SCc3nnc(-c4ccccc4)o3)n2CC2CCCO2)cc1 (centres undefined),123,2,6,124*,91,-5,95
Cc1n[nH]c(C)c1Sc1ccccc1[N+](=O)[O-],82,-5,-3,57*[inhibitor],101,-3,100
CCOC(=O)c1sc(NC(=O)CN2CCN(c3ccccc3)CC2)nc1C,104,5,1,104,nt,nt,nt
CCn1c(SCC(=O)NNC(=S)Nc2ccc(C)cc2)nnc1-c1ccc(Cl)cc1,111,-2,1,134*,97,0,106
O=C(COC(=O)COc1cccc(C(F)(F)F)c1)Nc1ccc(N2CCOCC2)cc1,nt,0,nt,nt,nt,nt,nt
Cc1cccc(/C=N/N(CCO)C2=NS(=O)(=O)c3ccccc32)c1,117,-5,1,138*,107,11,103
CC1=NN(c2ccccc2)C(=O)/C1=C\C=C1/N(C)c2ccccc2C1(C)C,99,-10,9,98,nt,nt,nt
CCOC(=O)CSc1c(-c2cccs2)[nH]c2ccccc12,99,9,-1,102,nt,nt,nt
C=CC[C@H]1CC(C)=C[C@H](CC=C)N1,203*,0,195*,117,99,-3,100
CN(N)C(=S)NCc1ccccc1,116,-22,5,123*,102,-2,97
C[C@H]1CN([C@@H](C)CO)C(=O)c2cccc(NC(=O)C3CC3)c2O[C@H]1CN(C)Cc1ccncc1,nt,6,nt,nt,nt,nt,nt
O=C(NC(=S)N1CCOCC1)C12CC3CCC(CC(C3)C1)C2,110,10,10,100,nt,nt,nt
CC(Sc1nnnn1-c1ccccc1)C(=O)Nc1ccccc1-c1ccccc1 (centres undefined),90,2,-2,91,nt,nt,nt
Cc1ccccc1/C=C/C1=NCCN1,nt,-1,nt,nt,nt,nt,nt
COC(=O)Cc1cc(=O)n(-c2nc3ccccc3[nH]2)[nH]1,80,4,-4,73*[inhibitor],98,0,101
CC1CC2=C(C(=O)O1)C(c1ccc(Cl)cc1)Nc1ccccc1N2 (centres undefined),91,-5,-1,71*[inhibitor],104,8,104
O=c1cc(N2CCC3(CC2)OCCO3)[nH]c(=O)n1-c1ccc(Br)cc1,102,nt,2,51*[inhibitor],97,-2,102
CC(=O)N/N=C(/c1ccccc1)C(O)c1ccccc1 (centres undefined),107,9,8,109,nt,nt,nt
O=C(NNC(=S)Nc1ccccc1)c1ccccc1[N+](=O)[O-],7.0*[inhibitor],5,-18,5.0*[inhibitor],109,3,103
CNC(=O)C(=O)Nc1ccc(C)cc1C,99,5,-1,99,nt,nt,nt
CN(C)CCCN(C(=O)CCOc1ccccc1)c1nc2ccc(F)cc2s1,143*,nt,7,108,126,10,105
CC(C)c1ccc(NC(=O)COc2nnc(-c3cccs3)c(-c3cccs3)n2)cc1,112,2,7,143*,92,1,94
CC(=O)Nc1ccc(S(=O)(=O)NCCC(=O)OCC(=O)N2CCN(C(=O)c3ccco3)CC2)cc1,107,7,3,104,nt,nt,nt
